# Results from PubChem BioAssay (Tox21).
# Values joined by “and” are separate entries in the source; they are usually repeats but may differ in a detail not shown here. Identical values can stand only once. Results filed as inconclusive are left out. A number with no mark means an inactive call. Active and inactive are the calls of the source. The call rests on the fitted dose curve; in most records, active means well fitted cell-killing curve with a large enough effect in the repeat runs; inconclusive means weak or mixed curves; inactive means no such curve, though single readings can be large or run the other way.
# Assay: qHTS assay for identifying genotoxic compounds that show differential cytotoxicity against isogenic chicken DT40 cell lines with known DNA damage response pathways - Rad54/Ku70 mutant cell line (AID 743015); further: nearly all actives have a fitted effect of over 60% in size
# Conditions: DT40 Rad54/Ku70 mutant viability, CellTiter-Glo, 40 h; series mostly up to 66.8 µM; activity change, negative = cytotoxicity: at the top concentration
# Text: National Center for Advancing Translational Sciences [NCATS]
# NIH Chemical Genomics Center [NCGC]
# U.S. Environmental Protection Agency [EPA]
# National Institutes of Environmental Health Sciences [NIEHS]
# National Toxicology Program [NTP]
# U.S. Food and Drug Administration [FDA]
# DNA repair pathways play a critical role in cellular homeostasis by repairing DNA damage induced by endogenous processes and xenobiotics. Isogenic chicken DT40 cell lines deficient in different DNA repair pathways can be used to identify genotoxic compounds and aid in characterizing the nature of the DNA damage induced. Two DNA repair-deficient cell lines with disrupted genes, Rad54/Ku70 or Rev3, were used to screen the Tox21 10K compound library. Possible genotoxicity was based on the presence of a significant increase in cytotoxicity in one or more of the DNA repair-deficient cell lines compared to that observed in the parental DNA repair-proficient cell line. CellTiter Glo viability assay (Promega, Madison, WI) was used to measure cell viability in these cells after compound treatment. This assay includes the data from the Rad54/Ku70 mutant cell line.
# Tox21 Assay Protocol Summary:
# 300 DT40 mutant cells in 5 uL/well were dispensed into white, solid-bottom 1536-well plates using a Multidrop Combi (ThermoFisher Scientific, Waltham, MA) dispenser. After the assay plates were incubated at 37 C/5% CO2 for approximately 0.5 hour, 23 nL of compounds dissolved in DMSO, positive controls or DMSO only was transferred into the assay plate by a pintool work station (Kalypsys, San Diego, CA). The assay plates were incubated at 37 C/5% CO2 for 40 hours. After 5 uL per well of CellTiter-Glo reagent was added into each well of the assay plates, the plates were incubated for 30 min at room temperature and the luminescence intensity of the plates was measured using a ViewLux (PerkinElmer, Shelton, CT) plate reader.
# On the % scale 0 is the no-effect control and ±100 the full control effect; potency means the concentration at half of the fitted maximal effect.
SMILES,Potency,"activity change, negative = cytotoxicity"
CCCCCCOC(=O)c1ccc(O)cc1,48.6 µM (active),–
CCOC(=O)O[C@]1(C(=O)OCCl)CC[C@H]2[C@@H]3CCC4=CC(=O)C=C[C@]4(C)[C@H]3[C@@H](O)C[C@@]21C,–,7.51%
CC(C)(C)CC(C)(C)c1ccc(O)c(Cc2ccc(Cl)cc2Cl)c1,26.6 µM (active),–
O=CC=C(c1ccccc1)c1ccccc1,17.4 µM (active),–
Cc1ccc2oc(CN(Cc3ccccc3)C(=O)Nc3c(F)cc(F)cc3F)c(-c3ccc(Cl)cc3)c2c1,14.9 µM (active),–
O=C1C=CC(=O)N1c1ccc(Cc2ccc(N3C(=O)C=CC3=O)cc2)cc1,1.54 µM (active),–
OC1(c2ccc(Cl)c(C(F)(F)F)c2)CCN(CCCC(c2ccc(F)cc2)c2ccc(F)cc2)CC1,5.96 µM (active),–
[Cl][Bi]([Cl])([c]1ccccc1)([c]1ccccc1)[c]1ccccc1,2.42 µM (active),–
CCN(CC)CCCC(C)Nc1c2ccc(Cl)cc2nc2ccc(OC)cc12 (stereo not given),6.68 µM (active),–
C=C(C)C(=O)OCC[N+](C)(C)C,38.4 µM (active),–
Nc1ccc(N)c2ccccc12,6.85 µM (active),–
CC/C(=C(\c1ccc(O)cc1)c1ccc(OCCN(C)C)cc1)c1ccccc1,1.09 µM (active),–
CCCCCCCC[N+](CCCCCCCC)(CCCCCCCC)CCCCCCCC,1.37 µM (active),–
c1ccc(CSCc2ccccc2)cc1,–,-0.876%
O=C(Oc1ccccc1)c1ccccc1C(=O)Oc1ccccc1,17.2 µM (active),–
CCOC(=O)c1nc(C(Cl)(Cl)Cl)n(-c2ccc(Cl)cc2Cl)n1,30.6 µM (active),–
Cc1c(C)c2c(c(C)c1O)CCC(C)(COc1ccc(CC3SC(=O)NC3=O)cc1)O2 (stereo not given),10.6 µM (active) and 24.3 µM (active),–
O=C1C=CC(=O)N1,5.59 µM (active),–
Oc1c(Cl)cc(Cl)c2cccnc12,4.22 µM (active),–
OCCCCCCCCCCCCBr,5.53 µM (active),–

SMILES,Potency,"activity change, negative = cytotoxicity"
O=C(NO)C1(NS(=O)(=O)c2ccc(Oc3ccc(F)cc3)cc2)CCOCC1,30.6 µM (active),–
Oc1ccc(Cl)cc1Sc1cc(Cl)ccc1O,16.8 µM (active) and 24.3 µM (active),–
CCCCCCCCOc1ccccc1C(=O)Nc1ccc(C(=O)OCC[N+](C)(CC)CC)cc1,26.6 µM (active),–
CCN1/C(=C/C=C/c2sc3ccccc3[n+]2CC)Sc2ccccc21,0.0266 µM (active),–
CCN(CC)CCNC(=O)c1c(C)[nH]c(/C=C2\C(=O)Nc3ccc(F)cc32)c1C,7.5 µM (active),–
CCN(Cc1cccnc1)C(=O)c1cccc(Cl)c1[C@]1(C)C(=O)N(Cc2ccc(OC)cc2OC)c2ccc(Cl)cc21,5.09 µM (active),–
COc1cc(-c2ccc(N=C=O)c(OC)c2)ccc1N=C=O,–,3.66%
Oc1cc2ccccc2c2ccccc12,1.09 µM (active),–
CC1=C(/C=C/C(C)=C/C=C/C(C)=C/C=O)C(C)(C)CCC1,12.1 µM (active),–
CC(C)(C)CC(C)(C)c1ccc(OCCOCC[N+](C)(C)Cc2ccccc2)cc1,1.06 µM (active) and 1.93 µM (active),–
CC(=O)N1CCN(c2ccc(OC[C@H]3CO[C@](Cn4ccnc4)(c4ccc(Cl)cc4Cl)O3)cc2)CC1,21.1 µM (active) and 6.11 µM (active),–
O=C(N/N=C/c1ccccc1O)c1ccncc1,5.96 µM (active),–
CCCCCCCCCOC(=O)c1ccc(O)cc1,19.1 µM (active),–
CCCCCCCC[P+](CCCCCCCC)(CCCCCCCC)CCCCCCCC,5.42 µM (active),–
CCCCN(CCCC)C(=O)N(CCCC)CCCC,–,-9.84%
NNc1nc(-c2ccccc2)cs1,–,-16.9% [at 95.1 µM]
Cc1onc(-c2c(Cl)cccc2Cl)c1C(=O)N[C@@H]1C(=O)N2[C@@H]1SC(C)(C)[C@@H]2C(=O)O,–,5.69%
CNCc1cc(F)ccc1Oc1ccc(Cl)c(Cl)c1,13.7 µM (active),–
CCN(CCC#N)c1ccc(N=Nc2c(Cl)cc([N+](=O)[O-])cc2Cl)cc1,17.2 µM (active),–
O=c1cc(-c2ccc(O)cc2)oc2cc(O)cc(O)c12,31 µM (active) and 13.7 µM (active),–
